Hit rate of the full screen: of about 2,400 compounds, about 25 (1%) were called active. Not all results are given here. Unmarked numbers belong to inactive results.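 Rule for the calls: active = replicate-average signal at least 3 plate SD below neutral wells, shown as high inhibition, flagging enzyme-inhibiting false positives; inactive = the rest.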

The subject of the assay is Beta-galactosidase (Escherichia coli), counter-screen for EBI2 antagonists. The assay can be described thus: inhibitors of purified bacterial beta-gal – biochemical, luminescence, single concentration, counter-screen for EBI2 antagonist project, confirmation (AID 652176).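 Note: 0% = DMSO wells with enzyme and 100% = wells lacking enzyme; higher means stronger loss of beta-gal luminescence.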 The following applies: luminescent Galacton Star, 15 min, at 5 µM, hits give high values. (In general: The purpose of a counterscreen is to sort out artefacts and off-target activity.)
`c1ccc(C(c2ccccc2)N2CCN(Cc3nnnn3C3CCCCC3)CC2)cc1`: the inhibition (in general, the drop in the measured response relative to a control, in per cent) is 9.44%.
`COc1ccccc1N1CCN(C(=O)c2cc(=O)c3cc(C)ccc3o2)CC1`: the inhibition was 2.71%.
Regarding `Cc1ccc2oc(=O)c3cnn(CC(=O)N(Cc4ccco4)C4CCCCC4)c3c2c1`, the inhibition was -17.5%.
In the case of `CC(=O)c1nn(-c2ccc(C)cc2)cc1C(=O)c1cccc(Br)c1`, the inhibition was -0.17%.
Consider `CCCCC(=O)N(C)c1c(CC)nc2c(OCc3ccc(Cl)cc3Cl)cccn12`, for which the inhibition was -8.17%.
With `O=C(c1cc2ccccc2s1)N1CCN(c2ccccn2)CC1`, the inhibition is -19.7%.
Then `O=C(NCCNc1ccc([N+](=O)[O-])cc1)c1cccc2c(Br)cccc12`, with 3.17%; and `Fc1ccccc1/C=N/Nc1cc(N2CCCCC2)ncn1`, with -5.12%.
As for `COc1ccc(OC)c(C(=O)c2coc3ccc(O)c(CN4CCOCC4)c23)c1`, the inhibition is 3.81%.
For `Cc1ccc(S(=O)(=O)N2CCN(CC(=O)N/N=C/c3ccc(Br)s3)CC2)cc1`, the inhibition was 3.3%.
For `CCOc1ccc(CN(Cc2ccco2)S(=O)(=O)c2ccc(-n3cnnn3)c(OC)c2)cc1` the value was 4.57%; for `COc1cccc(NC(=O)Cn2c3ccc(F)cc3c3nc4n(c(=O)c32)CCS4)c1`, 1.47%; for `Cc1cccc(C)c1-n1nnnc1C(CCc1ccccc1)N1CCN(C/C=C/c2ccccc2)CC1` (stereo unspecified), -14.6%.
Consider `COc1ccccc1CCNC(=O)C1CCN(C(=O)/C=C/c2ccccc2)CC1`, for which the inhibition was 6.37%.
For the molecule `COc1ccc(-n2c(Cc3cccn3C)nnc2SCC(=O)Nc2cc(C)cc(C)c2)cc1`, the inhibition is 5.9%.
In the case of `COc1ccc(C(C(=O)NC2CCCCC2)N(C(=O)c2snc(C(N)=O)c2N)c2ccccc2OC)cc1` (stereo unspecified), the inhibition was 1.73%.
On to `O=C(CCNS(=O)(=O)c1ccccc1)NCCSc1ccc(Br)cc1`, for which the inhibition was -8.38%.
On to `Cc1cccc(N2CCN(C(=O)c3cc4c(=O)[nH]c5ccccc5c4n3C)CC2)c1C`, for which the inhibition was 5.01%.
For `COc1ccc(C(=O)/C=C/c2ccc(OC3CSC3)cc2)cc1` the value was 4.77%; for `COc1ccc2cc(C3=CC(=O)C[C@H](c4ccc5c(c4)OCO5)C3)ccc2c1`, -16.2%.
Take `Cc1nc(-c2ccccc2)sc1C(=O)/C=C/c1ccccc1`: the inhibition was 12%.
Take `CCOC(=O)N1CCN(C(=O)COc2ccc(Br)cc2)CC1`: the inhibition was 2.79%.
Regarding `COc1ccc(-c2nc(N)ncc2-c2ccc(Cl)cc2)c(O)c1`, the inhibition was 5.17%.
In the case of `O=c1[nH]c(CN2CCN(S(=O)(=O)c3ccc4c(c3)OCCO4)CC2)nc2sc3c(c12)CCCC3`, the inhibition was 5.78%.
`Cc1ccc(OCC(=O)N2CCN(C(=O)c3cccnc3)CC2)cc1`: the inhibition was -9.4%.
`CC1(Cc2ccccc2C#N)C(=O)Nc2ccc(-c3ccc4[nH]ccc4c3)cc21` (stereo unspecified): the inhibition is -12.8%.
Then `Cc1ccc(O/C=C2\OC(=O)c3ccccc32)cc1`, with -6.52%; and `O=C(/C=C/c1cccc(C(F)(F)F)c1)N1CCN(c2ccccn2)CC1`, with -8.93%; and `Cc1ccc2oc(=O)c3cnn(CC(=O)N4CCCCCC4)c3c2c1`, with 6.6%.
On to `Cc1cccc(NC(=O)CN2CCN(C(=O)C3CCN(C(=O)/C=C/c4ccccc4)CC3)CC2)c1C`, for which the inhibition is -13.5%.
Then `Cc1ccc(-n2ncc3c(=O)n(-c4ccc(C)c(C)c4)c(-c4ccco4)nc32)cc1`, with -11.1%.
In the case of `COc1ccc(/C=N/N=C/c2c[nH]c(=O)c(C#N)c2Nc2ccccc2)cc1`, the inhibition was -8.65%.
With `Cc1cc(Cl)c2oc(C(=O)N3CCC(O)(c4ccccc4)CC3)c(C)c2c1`, the inhibition was -14%.
Turning to `O=C(COc1ccc(Cl)cc1)N1CCN(S(=O)(=O)c2ccc(Cl)cc2)CC1`, the inhibition is 6%.
In the case of `COc1ccc([C@H]2CC(=O)C=C(c3ccc(C)cc3)C2)cc1`, the inhibition is 5.89%.
For `Cc1ccc(S(=O)(=O)NCCNC(C)c2ccc(Br)cc2)cc1` (stereo unspecified), the inhibition is 4.8%.
Then `COc1ccc([C@H]2CC(=O)C=C(/C=C/c3ccc(Cl)cc3)C2)cc1`, with -9.12%.
As for `Cc1cc(C)c2c(=O)n3c(nc2c1)C(CC(C)C)NC(=O)c1cc2ccccc2cc1-3` (stereo unspecified), the inhibition is 7.36%.
For `O=C(c1cc(=O)c2ccccc2o1)N1CCN(c2ccccc2)CC1` the value was 2.55%; for `CC(C)Cc1ccc(-c2cc3nc(NCc4cccc(Cl)c4)ccn3n2)cc1`, -21.1%.
Then `O=C(CC(c1ccccc1)c1ccccc1)NCC(O)c1ccc([N+](=O)[O-])cc1` (stereo unspecified), with -11%.
Then `O=C(c1cc2ccccc2o1)N1CCN(S(=O)(=O)c2ccc(Cl)s2)CC1`, with 3.41%.
In the case of `COc1ccc(OCC(=O)N2CCN(C(=O)COc3ccccc3)CC2)cc1`, the inhibition is -7.53%.
Take `Cc1cc(C)cc(Oc2nc3c(C)cccn3c(=O)c2/C=C(\C#N)C(=O)NC2CCS(=O)(=O)C2)c1` (stereo unspecified): the inhibition is -6.32%.
Turning to `O=C(NCc1ccc(Cl)cc1)C1CCN(S(=O)(=O)c2cccs2)CC1`, the inhibition was 1.5%.
As to `O=C(/C=C/c1ccc(Cl)cc1)N1CCN(c2ccccc2[N+](=O)[O-])CC1`, the inhibition is 3.83%.
For `COc1ccc(NC(=O)N2CCC(Cc3ccccc3)CC2)cc1`, the inhibition was -4.45%.
In the case of `COc1ccc(N(CC(=O)Nc2cc(OC)ccc2OC)S(=O)(=O)c2c(C)noc2C)cc1`, the inhibition was 6.51%.
As to `Cc1ccc(-c2nn(-c3ccccc3)cc2/C=C/C(=O)Nc2cccc(S(N)(=O)=O)c2)cc1`, the inhibition was 7.52%.
Turning to `Cc1cccc(N=C2NC(=O)/C(=C/c3cn(C)c4ccccc34)S2)c1`, the inhibition was 8.09%.
For the molecule `O=C(NCc1ccc(Cl)cc1)c1cc(=O)nc2sc(-c3ccccc3)nn12`, the inhibition is 2.99%.
Consider `O=C(c1ccc(-n2cnnn2)cc1)N1CCN(C(c2ccccc2)c2ccccc2)CC1`, for which the inhibition was 5.89%.
Consider `COc1ccc(OCC(=O)N2CCN(C(=O)c3cccs3)CC2)cc1`, for which the inhibition is 8.51%.
`O=C(Nc1ncc2c(n1)CC(c1ccco1)CC2=O)c1ccc(Cl)cc1` (stereo unspecified): the inhibition is 8.95%.
Turning to `COc1ccc(-c2cn(-c3ccc(OC)cc3)c(=S)[nH]2)cc1`, the inhibition is 3.97%.
Take `O=C(NCCCc1ccccc1)C1CCC(=O)N(CCc2ccc(Cl)cc2)C1` (stereo unspecified): the inhibition is 1.78%.

Values taken from PubChem BioAssay AID652176 (Sanford-Burnham Center for Chemical Genomics, 2013).
